Data taken from PubChem BioAssay (Tox21).
Records with an inconclusive call do not appear. Activity calls are given as the source filed them. Unless noted, calls come from the whole dose curve; as a rule, active = well fitted curve in the direction sought with a large enough effect in the repeat runs; inconclusive = weak or mixed curves; inactive = no such curve, though single readings can be large; an effect the other way counts as inactive or inconclusive.

How the values were obtained:
[1] = qHTS assay for small molecule agonists of the p53 signaling pathway (AID 651631; calls by dose curve; note: nearly all actives have a fitted effect of over 15% in size)
Outline: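 Quantitative high-throughput format: 4,000 p53RE-bla HCT-116 cells/well, 5 h pre-incubation, 16 h compound exposure at 37 °C, 2 h room-temperature substrate step, fluorescence intensity measured.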

[2] = qHTS assay for small molecules that induce genotoxicity in human embryonic kidney cells expressing luciferase-tagged ATAD5 (AID 651632); note: nearly all actives have a fitted effect of over 15% in size
Outline: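 Increased luciferase signal from ATAD5-tagged reporter cells indicates DNA-damage-driven ATAD5 induction. HEK293T cells are treated for 16 hr at 37C before detection with Amplite.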

[3] = qHTS assay for small molecules that induce genotoxicity in human embryonic kidney cells expressing luciferase-tagged ATAD5 - cell viability (AID 651634; calls by dose curve; note: nearly all actives have a fitted effect of over 25% in size)
Outline: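 Cytotoxicity counterscreen in HEK293T cells bearing an ATAD5-luciferase reporter: live-cell protease activity measured by CellTiter-Fluor fluorescence after 15.5 hr compound exposure.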

[4] = qHTS assay for small molecule disruptors of the mitochondrial membrane potential - cell viability (AID 720634; calls by dose curve;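 note: human HepG2 liver cancer cells; series mostly up to about 83 µM; nearly all actives have a fitted effect of over 20% in size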)
Outline: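 After overnight attachment at 37 C, HepG2 cells received compound or DMSO vehicle for 1 hr. Viability is then taken from ATP-driven luminescence following a 30 min room-temperature CellTiter-Glo step.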

[5] = qHTS assay to test for compound auto fluorescence at 590 nm (red) in HepG2 cells (AID 720674)
Outline: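 Intrinsic compound fluorescence in the red window (Ex/Em 540/590 nm) is measured in attached HepG2 cells exposed for 1 hr, DMSO vehicle as baseline, benchmarked to Rose Bengal sodium.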

[6] = qHTS assay to test for compound auto fluorescence at 535 nm (green) in HepG2 cells (AID 720675)
[7] = qHTS assay to test for compound auto fluorescence at 460 nm (blue) in HEK293 cells (AID 720678)
Outline: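 Cells were seeded and left to adhere for 4-5 hr at 37C. Compounds were then pin-transferred. After an overnight incubation at 37C under 5% CO2, intrinsic fluorescence at 405/460 nm was measured and referenced to triamterene.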

[8] = qHTS assay to test for compound auto fluorescence at 590 nm (red) in HEK293 cells (AID 720679)
Outline: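 Each well held 2,000 HEK293 cells in medium containing 10% dialyzed FBS. Following 4-5 hr attachment at 37C, 23 nL test compound or DMSO was added; plates sat overnight, and red fluorescence (540/590nm) was recorded.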

[9] = qHTS assay to test for compound auto fluorescence at 535 nm (green) in HEK293 cells (AID 720680)
[10] = qHTS assay to test for compound auto fluorescence at 460 nm (blue) in HEK293 cell free culture (AID 720681)
Outline: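 Test compounds were pinned into cell-free culture medium (DMEM with 10% FBS) and fluorescence was read directly at Ex/Em 405/460 nm. Signals were expressed as fluorescence equivalents of triamterene, with DMSO vehicle as control.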

[11] = qHTS assay to test for compound auto fluorescence at 535 nm (green) in HEK293 cell free culture (AID 720682)
Outline: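 Measurement is a direct plate read of green fluorescence (485 nm in, 535 nm out) after compound addition to serum-supplemented DMEM lacking cells, with fluorescein used to express intensities.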

[12] = qHTS assay to test for compound auto fluorescence at 590 nm (red) in HEK293 cell free culture (AID 720683)
Outline: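 Tox21 10K library compounds were pinned into cell-free DMEM with 10% FBS and fluorescence was read at excitation 540 nm. Activity is expressed as Rose Bengal sodium equivalency.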

[13] = qHTS assay to test for compound auto fluorescence at 590 nm (red) in HepG2 cell free culture (AID 720684)
Outline: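 Measured in medium alone (MEM containing 10% FBS) following pintool addition of compound; emission at 590 nm with 540 nm excitation, referenced to Rose Bengal sodium.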

[14] = qHTS assay to test for compound auto fluorescence at 535 nm (green) in HepG2 cell free culture (AID 720686)
[15] = qHTS assay to test for compound auto fluorescence at 460 nm (blue) in HepG2 cells (AID 720687)
Outline: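 Cells (2,000/well in MEM with 10% FBS) attached overnight at 37 C, then were exposed to compound or DMSO for 1 hr at 37 C, 5% CO2. Fluorescence read at Ex/Em 405/460 nm, expressed as triamterene-equivalent signal.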

[16] = qHTS assay to test for compound auto fluorescence at 460 nm (blue) in HepG2 cell free culture (AID 720685)
Outline: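 Compound (23 nL) or DMSO pinned into cell-free MEM with 10% FBS; blue fluorescence read at 405/460 nm excitation/emission, expressed as auto-fluorescence equivalency to triamterene.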

[17] = biological target: Glucocorticoid receptor (Homo sapiens) (UniProt P04150); experiment: qHTS assay to identify small molecule antagonists of the glucocorticoid receptor (GR) signaling pathway (AID 720692; active = well fitted inhibition curve with a large enough effect in the signal ratio in the repeat runs, not every such curve was filed as active; the % refers to the signal ratio)
Outline: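 Cells plated, rested 4 h at 37 C/5% CO2; compounds in DMSO pin-transferred; dexamethasone added to 5 nM final; 18 h at 37 C; B/G FRET substrate added, 2 h room temperature; fluorescence measured.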

[18] = qHTS assay for small molecule disruptors of the mitochondrial membrane potential (AID 720635)
Outline: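 HepG2 cells (2,000/well) attached overnight at 37C, then took compound for 1 hr at 37C, 5% CO2. Mito-MPS dye was added for 30 min; fluorescence was read at 490/535 nm (monomers) and 540/590 nm (aggregates).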

[19] = biological target: Glucocorticoid receptor (Homo sapiens) (UniProt P04150); experiment: qHTS assay to identify small molecule agonists of the glucocorticoid receptor (GR) signaling pathway (AID 720691; active = well fitted activation curve with a large enough effect in the signal ratio in the repeat runs, not every such curve was filed as active; the % refers to the signal ratio)
Outline: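 Agonist mode in a HeLa line carrying a GRE-controlled beta-lactamase reporter. Compounds act for 18 h at 37 C before a 2 h room-temperature FRET substrate step and fluorescence reading.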

[20] = qHTS assay for small molecule agonists of the p53 signaling pathway - cell viability (AID 651633; calls by dose curve;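 note: p53RE-bla HCT reporter cells with a stable beta-lactamase p53 reporter; series mostly up to about 83 µM; nearly all actives have a fitted effect of over 30% in size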)
Outline: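 p53RE-bla cells, seeded at 4,000 per well and rested 5 h at 37 C/5% CO2, received compounds in DMSO for 16 h at 37 C. CellTiter-Glo was then added, and luminescence was read after 30 min at room temperature to gauge cytotoxicity.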

Measured: Potency

Glucocorticoid receptor (Homo sapiens), sequence (P04150 whole entry, looked up): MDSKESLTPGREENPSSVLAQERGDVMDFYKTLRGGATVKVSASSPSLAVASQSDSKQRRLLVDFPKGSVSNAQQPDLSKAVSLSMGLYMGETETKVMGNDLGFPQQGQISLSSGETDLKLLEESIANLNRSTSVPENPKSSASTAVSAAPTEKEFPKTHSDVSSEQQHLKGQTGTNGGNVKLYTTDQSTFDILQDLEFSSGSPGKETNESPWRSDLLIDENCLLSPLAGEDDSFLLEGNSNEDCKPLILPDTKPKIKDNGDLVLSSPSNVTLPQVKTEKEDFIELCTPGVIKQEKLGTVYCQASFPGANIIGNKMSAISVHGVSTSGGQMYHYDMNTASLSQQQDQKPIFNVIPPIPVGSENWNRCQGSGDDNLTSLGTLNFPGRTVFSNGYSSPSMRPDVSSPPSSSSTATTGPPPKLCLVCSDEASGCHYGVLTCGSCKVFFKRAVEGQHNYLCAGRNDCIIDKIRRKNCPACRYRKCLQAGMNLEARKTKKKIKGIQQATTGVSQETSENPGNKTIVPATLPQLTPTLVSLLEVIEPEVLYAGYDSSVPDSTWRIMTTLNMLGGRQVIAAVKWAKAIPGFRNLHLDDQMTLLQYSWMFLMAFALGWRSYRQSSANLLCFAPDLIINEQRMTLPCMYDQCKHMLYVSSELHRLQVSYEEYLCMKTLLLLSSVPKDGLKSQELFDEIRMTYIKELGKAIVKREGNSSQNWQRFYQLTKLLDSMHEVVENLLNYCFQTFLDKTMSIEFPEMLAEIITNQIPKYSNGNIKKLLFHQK

NCC1(Cc2noc(=O)[nH]2)CCCCC1
not listed: [16] | [17] | [18] | [19] | [20]
inactive: all other assays above

Cn1c(=O)c2[nH]c(Br)nc2n(C)c1=O
not listed: [3] | [4] | [18] | [19] | [20]
inactive: all other assays above

O=C(O)CCCCCC(=O)O
not listed: [6] | [10] | [11] | [20]
inactive: all other assays above

CC/C=C\CCOC(=O)c1ccccc1O
not listed: [3] | [5] | [10] | [11] | [12] | [18] | [20]
inactive: all other assays above

O=S(=O)(O)c1ccc2c(N=Nc3ccc(S(=O)(=O)O)c4ccccc34)c(O)c(S(=O)(=O)O)cc2c1
not listed: [2] | [3] | [5] | [17] | [18] | [19]
inactive: all other assays above

CCO
not listed: [4] | [17] | [18] | [20]
inactive: all other assays above

N[C@@H](Cc1ccc(O)cc1)C(=O)O
not listed: [1] | [17]
inactive: all other assays above

CCOCCOCC
not listed: [3] | [4] | [5] | [10] | [11] | [16] | [18] | [19]
inactive: all other assays above

CCC/C=C(\C=O)CC
not listed: [1] | [6] | [17]
inactive: all other assays above
